The values that follow come from PubChem BioAssay (Tox21).

Each structure is given as a SMILES string. “And” between values parts separate entries of the source, which are not always exact repeats. Equal values may be shown once. Records with an inconclusive call do not appear. Where a structure was tested more than once in an assay, its records may differ in their call. The source made the active and inactive calls. Unless noted, calls come from the whole dose curve; as a rule, active = well fitted curve in the direction sought with a large enough effect in the repeat runs; inconclusive = weak or mixed curves; inactive = no such curve, though single readings can be large; an effect the other way counts as inactive or inconclusive.

Assay [1] can be described thus: qHTS assay to test for compound auto fluorescence at 535 nm (green) in HEK293 cells (AID 720680). (qHTS replaces the single test concentration by a dilution series.)
Assay [2] in a line: qHTS assay to test for compound auto fluorescence at 460 nm (blue) in HEK293 cell free culture (AID 720681). Put shortly: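 Compounds were added to cell-free DMEM with 10% FBS and fluorescence read directly. The blue channel used 405 nm excitation and 460 nm emission, with triamterene as the reference fluorophore.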
The nature of assay [3]: qHTS assay to test for compound auto fluorescence at 535 nm (green) in HEK293 cell free culture (AID 720682). Put shortly:
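No cells present: wells hold DMEM supplemented with 10% FBS, into which compound or vehicle is pinned. Green emission is then recorded (485 nm excitation, 535 nm emission) and scaled to fluorescein.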

The nature of assay [4]: qHTS assay to test for compound auto fluorescence at 590 nm (red) in HEK293 cell free culture (AID 720683). A digest of the protocol: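 Cell-free wells of DMEM with 10% FBS received compound, and intrinsic fluorescence was read at excitation/emission 540/590 nm. Values expressed as equivalence to Rose Bengal sodium.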
Assay [5] can be described thus: qHTS assay to test for compound auto fluorescence at 590 nm (red) in HepG2 cell free culture (AID 720684). Put shortly: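 Auto fluorescence equivalency versus Rose Bengal sodium, red channel Ex/Em 540/590 nm; compounds in cell-free MEM/10% FBS; DMSO vehicle control.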
Assay [6] is described as follows: qHTS assay to test for compound auto fluorescence at 460 nm (blue) in HepG2 cell free culture (AID 720685). Put shortly: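 Cell-free plates of MEM plus 10% FBS received 23 nL compound or DMSO vehicle; blue-channel (405/460 nm) intensity scored against triamterene as reference fluorophore.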
Assay [7] can be described thus: qHTS assay to test for compound auto fluorescence at 535 nm (green) in HepG2 cell free culture (AID 720686).
Assay [8] is described as follows: qHTS assay to test for compound auto fluorescence at 460 nm (blue) in HepG2 cells (AID 720687). A digest of the protocol:
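HepG2 cells in MEM with 10% FBS, attached overnight at 37 C, were exposed to compound or DMSO for 1 hr at 37 C, 5% CO2. Blue fluorescence was read at 405/460 nm, with triamterene as reference fluorophore.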

For assay [9], the target named is Glucocorticoid receptor (Homo sapiens) (UniProt P04150). Nature of the assay: qHTS assay to identify small molecule agonists of the glucocorticoid receptor (GR) signaling pathway (AID 720691; active = well fitted activation curve with a large enough effect in the signal ratio in the repeat runs, not every such curve was filed as active; the % refers to the signal ratio). Put shortly: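 Compounds in DMSO, alongside positive controls, were added to GR-bla HeLa reporter cells and incubated 18 h at 37 C; GRE-driven beta-lactamase was detected by fluorescence after 2 h with FRET substrate at room temperature.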
Chain of Glucocorticoid receptor (Homo sapiens) (P04150 whole entry, looked up): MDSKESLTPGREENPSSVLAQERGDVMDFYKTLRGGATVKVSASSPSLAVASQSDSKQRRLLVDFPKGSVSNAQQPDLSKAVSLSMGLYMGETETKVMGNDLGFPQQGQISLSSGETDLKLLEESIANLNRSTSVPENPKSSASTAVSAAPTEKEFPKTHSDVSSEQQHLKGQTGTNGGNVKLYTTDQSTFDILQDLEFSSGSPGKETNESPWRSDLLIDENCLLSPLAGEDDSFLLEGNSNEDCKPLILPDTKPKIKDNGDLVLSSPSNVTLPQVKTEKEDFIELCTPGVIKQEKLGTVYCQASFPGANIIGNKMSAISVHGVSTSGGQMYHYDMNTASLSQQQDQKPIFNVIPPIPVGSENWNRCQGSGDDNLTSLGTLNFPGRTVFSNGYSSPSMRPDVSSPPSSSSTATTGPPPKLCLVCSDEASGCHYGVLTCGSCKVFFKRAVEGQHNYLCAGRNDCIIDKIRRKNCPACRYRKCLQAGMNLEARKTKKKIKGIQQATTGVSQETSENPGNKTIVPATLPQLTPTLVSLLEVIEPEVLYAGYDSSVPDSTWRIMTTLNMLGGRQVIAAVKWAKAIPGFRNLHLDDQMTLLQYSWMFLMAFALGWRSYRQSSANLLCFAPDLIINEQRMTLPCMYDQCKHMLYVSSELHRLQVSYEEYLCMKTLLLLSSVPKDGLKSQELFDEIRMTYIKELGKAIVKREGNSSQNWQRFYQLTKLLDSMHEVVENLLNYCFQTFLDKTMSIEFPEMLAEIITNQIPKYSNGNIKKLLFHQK

For assay [10] the target is unchanged. Nature of the assay: qHTS assay to identify small molecule antagonists of the glucocorticoid receptor (GR) signaling pathway (AID 720692; active = well fitted inhibition curve with a large enough effect in the signal ratio in the repeat runs, not every such curve was filed as active; the % refers to the signal ratio). A digest of the protocol: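 In a 1536-well cell format, compounds were added 4 h after seeding GR-bla HeLa cells, together with dexamethasone at 5 nM final; reporter activity was measured by FRET-substrate fluorescence following 18 h at 37 C.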

Assay [11] can be described thus: qHTS assay to identify small molecule antagonists of the glucocorticoid receptor (GR) signaling pathway - cell viability counter screen (AID 720693). Note: nearly all actives have a fitted effect of over 55% in size. Note: potency is the fitted concentration of half-maximal effect.
A short description of assay [12]: qHTS assay for identifying genotoxic compounds that show differential cytotoxicity against isogenic chicken DT40 cell lines with known DNA damage response pathways - wild type cell line (AID 743012). Note: nearly all actives have a fitted effect of over 60% in size. Note: potency is the fitted concentration of half-maximal effect. Put shortly:
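Viability of DNA repair-proficient chicken DT40 cells was assessed by CellTiter-Glo luminescence following 40 h compound exposure at 37 C/5% CO2.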

A short description of assay [13]: qHTS assay for identifying genotoxic compounds that show differential cytotoxicity against isogenic chicken DT40 cell lines with known DNA damage response pathways - Rev3 mutant cell line (AID 743014). Note: nearly all actives have a fitted effect of over 55% in size. Note: potency is the fitted concentration of half-maximal effect.
Assay [14] is described as follows: qHTS assay for identifying genotoxic compounds that show differential cytotoxicity against isogenic chicken DT40 cell lines with known DNA damage response pathways - Rad54/Ku70 mutant cell line (AID 743015). Note: nearly all actives have a fitted effect of over 60% in size. Note: potency is the fitted concentration of half-maximal effect.
Assay [15] in a line: qHTS assay to identify small molecule antagonists of the androgen receptor (AR) signaling pathway - cell viability counter screen (AID 743033; note: nearly all actives have a fitted effect of over 45% in size; note: potency is the fitted concentration of half-maximal effect).
Assay [16] can be described thus: qHTS assay to identify small molecule antagonists of the androgen receptor (AR) signaling pathway using the MDA cell line - cell viability counter screen (AID 743041; note: nearly all actives have a fitted effect of over 45% in size; note: potency is the fitted concentration of half-maximal effect). A digest of the protocol:
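Compound exposure lasted 16 h at 37C in MDA-kb2 AR-luc cells stimulated with R1881. Protease-based CellTiter-Fluor reagent was applied for the final 30 min and fluorescence measured.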

Assay [17] addresses Androgen receptor (Homo sapiens) (UniProt P10275). Description: qHTS assay to identify small molecule agonists of the androgen receptor (AR) signaling pathway using the MDA cell line (AID 743040; note: nearly all actives have a fitted effect of over 20% in size). A digest of the protocol:
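Testing was done with the MDA-kb2 AR-luc line, a human breast carcinoma stably transfected with MMTV-luciferase containing AR and GR response elements. Cells were exposed 16 h at 37C before ONE-Glo luminescence detection.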

Assay [18] has the same target. Nature of the assay: qHTS assay to identify small molecule antagonists of the androgen receptor (AR) signaling pathway using the MDA cell line (AID 743042; note: potency is the fitted concentration of half-maximal effect; nearly all actives have a fitted effect of over 55% in size). A digest of the protocol: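 MDA-kb2 breast carcinoma cells carrying MMTV-luciferase (AR/GR responsive) were co-treated with compounds and the agonist R1881 for 16 h at 37C. Inhibition read as ONE-Glo luminescence; CellTiter-Fluor fluorescence measured in parallel for cytotoxicity.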

Chain of Androgen receptor (Homo sapiens) (P10275 whole entry, looked up): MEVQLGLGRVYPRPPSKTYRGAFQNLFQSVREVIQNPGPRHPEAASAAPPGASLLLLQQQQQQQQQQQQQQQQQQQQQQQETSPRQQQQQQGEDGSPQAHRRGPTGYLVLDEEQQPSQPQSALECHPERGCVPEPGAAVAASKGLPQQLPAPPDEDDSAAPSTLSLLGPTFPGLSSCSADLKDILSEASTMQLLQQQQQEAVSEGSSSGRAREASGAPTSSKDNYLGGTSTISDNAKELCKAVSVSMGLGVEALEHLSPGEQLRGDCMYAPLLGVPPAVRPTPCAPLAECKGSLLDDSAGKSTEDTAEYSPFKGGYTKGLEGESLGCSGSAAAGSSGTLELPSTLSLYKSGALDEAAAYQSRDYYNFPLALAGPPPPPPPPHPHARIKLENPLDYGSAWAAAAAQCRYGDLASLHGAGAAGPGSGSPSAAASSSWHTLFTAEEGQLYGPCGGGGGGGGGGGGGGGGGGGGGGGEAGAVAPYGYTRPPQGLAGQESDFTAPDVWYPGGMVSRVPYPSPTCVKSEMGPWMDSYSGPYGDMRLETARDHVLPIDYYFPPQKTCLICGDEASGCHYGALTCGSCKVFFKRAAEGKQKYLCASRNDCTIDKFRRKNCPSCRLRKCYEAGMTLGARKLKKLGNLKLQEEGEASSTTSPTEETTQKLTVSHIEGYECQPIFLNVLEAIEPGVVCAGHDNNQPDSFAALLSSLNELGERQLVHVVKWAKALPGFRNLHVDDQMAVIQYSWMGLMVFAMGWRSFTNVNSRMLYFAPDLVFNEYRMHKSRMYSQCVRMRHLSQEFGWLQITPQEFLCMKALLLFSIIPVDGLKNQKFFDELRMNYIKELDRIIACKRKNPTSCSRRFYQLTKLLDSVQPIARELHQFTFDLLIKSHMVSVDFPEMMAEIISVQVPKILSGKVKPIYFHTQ

Take `OCCOc1ccccc1`: the molecule was classed as inactive in assay [1], in assay [2], in assay [3], in assay [4], in assay [5] and in assay [6]. Further, the molecule was classed as inactive in [7], in assay [8] and in [9]. For the same molecule, the Potency entry in [10], in assay [11], in assay [12], in [13], in [14] and in assay [15] was “inactive” each time. Also, the Potency result in assay [16] is “inactive”.
On to `O=C(O)COc1ccc(Cl)cc1Cl`, for which the result in assay [1], in [2], in assay [3], in [4], in assay [5] and in assay [6] was inactive. Also, the result in assay [7], in assay [8] and in [9] was inactive. For the same molecule, the Potency entry in [10], in [11], in assay [13], in assay [14], in assay [15] and in assay [16] was “inactive” throughout.
For the molecule `CCC[N+]1(C)CCCC1`, the result in assay [1], in assay [2], in assay [3], in assay [4], in [5] and in assay [6] was inactive. Also, the molecule was called inactive in assay [7] and in assay [8]. Also, the Potency result in [11], in assay [13], in assay [14], in assay [15] and in [16] was “inactive” in each case.
On to `COc1ccccc1N`, for which the molecule was called inactive in assay [1], in assay [2], in assay [3], in [4], in [5] and in [6]. Moreover, the molecule was called inactive in assay [7] and in assay [8]. For the same molecule, the Potency result in assay [11], in assay [13], in assay [14], in assay [15] and in assay [16] was “inactive” throughout.
With `CCOP(=S)(OCC)Oc1ccc2c(C)c(Cl)c(=O)oc2c1`, the molecule was called inactive in assay [1], in [2], in assay [3], in assay [4], in assay [5] and in assay [6]. In addition, the result in assay [7], in assay [8] and in assay [9] was inactive. In addition, the Potency result in [11], in assay [15] and in assay [16] was “inactive” each time. Moreover, the Potency result in assay [13] was “inactive and 19.3 µM (active)”; in assay [14] it was “inactive and 17.2 µM (active)”.
Regarding `C[C@]12CCC(=O)C=C1CC[C@@H]1[C@@H]2CC[C@]2(C)C(=O)CC[C@@H]12`, the outcome in assay [1], in [2], in [3], in assay [4], in assay [5] and in assay [6] was inactive. In addition, the call in [7] and in assay [8] was inactive. The Potency entry in [11], in assay [15] and in assay [16] was “inactive” in each case. The Potency in assay [13] is 29.8 µM (active) and 47.7 µM (active) and 54.5 µM (active); in assay [14] it was 26.6 µM (active) and 42.5 µM (active) and 27.3 µM (active).
Consider `CC[n+]1ccccc1`, for which the outcome in assay [1], in assay [2], in assay [3], in assay [4], in assay [5] and in assay [6] was inactive. Besides, the call in [7] and in assay [8] was inactive. For the same molecule, the Potency result in assay [11] was “inactive”. Further, the Potency result is “inactive and 241 nM (active)” in assay [12]; “inactive and 171 nM (active)” in [13]; “inactive and 136 nM (active)” in assay [14]; “inactive and 21.7 µM (active)” in assay [15].
Take `CCCCn1cc[n+](C)c1C`: the result in assay [1], in assay [2], in [3], in [4], in assay [5] and in assay [6] was inactive. Further, the molecule was classed as inactive in assay [7] and in [8]. Besides, the Potency entry in assay [11], in assay [12], in [13], in assay [14], in assay [15] and in assay [16] was “inactive” in each case.
Turning to `CCC[N+]1(C)CCCCC1`, the result in [1], in assay [2], in assay [3], in [4], in assay [5] and in assay [6] was inactive. Besides, the molecule was called inactive in assay [7] and in [8]. For the same molecule, the Potency entry in assay [11], in [12], in [13], in [14], in [15] and in [16] was “inactive” each time.
As for `CCCC[n+]1ccccc1`, the result in [1], in assay [2], in assay [3], in [4], in assay [5] and in assay [6] was inactive. For the same molecule, the outcome in [7] and in [8] was inactive. The Potency result in assay [11], in assay [13], in [14], in assay [15] and in assay [16] was “inactive” throughout.
As to `Oc1cccc2cccnc12`, the molecule was called inactive in [1], in [2], in [3], in assay [4], in [5] and in [6]. Moreover, the molecule was called inactive in assay [7] and in assay [8]. Also, the Potency entry in assay [11] is “inactive”.
For the molecule `CC(=O)[O][Hg][c]1ccccc1`, the outcome in [1], in assay [2], in assay [3], in assay [4], in assay [5] and in [6] was inactive. For the same molecule, the molecule was classed as inactive in assay [7], in assay [8] and in assay [17]. In addition, the Potency in assay [11] was 952 nM (active) and 485 nM (active) and 436 nM (active); in [12] it was 211 nM (active) and 271 nM (active) and 109 nM (active); in [13], 376 nM (active) and 152 nM (active) and 122 nM (active); in assay [14], 237 nM (active) and 152 nM (active) and 86.3 nM (active); in [15], 5.35 µM (active) and 1.37 µM (active) and 1.95 µM (active); in assay [16] it was 5.31 µM (active) and 3.82 µM (active) and 3.06 µM (active). The Potency in assay [18] is 2.98 µM (active) and 1.92 µM (active) and 2.17 µM (active).
For `CCCC[N+]1(C)CCCC1`, the molecule was classed as inactive in assay [1], in [2], in [3], in assay [4], in assay [5] and in assay [6]. The outcome in assay [7] and in [8] was inactive. Also, the Potency result in [11], in assay [13], in [14], in assay [15] and in assay [16] was “inactive” each time.
`O=C(O)c1ccccc1O`: the molecule was classed as inactive in assay [3]. Further, the Potency entry in [11], in assay [12], in [13], in assay [14], in [15] and in [16] was “inactive” each time.
Turning to `CCCC[n+]1ccccc1C`, the call in assay [1], in [2], in assay [3], in assay [4], in assay [5] and in [6] was inactive. Besides, the molecule was called inactive in assay [7] and in assay [8]. Further, the Potency entry in [11], in assay [13], in assay [14], in [15] and in [16] was “inactive” each time.
For the molecule `Oc1ccccc1-c1ccccc1`, the molecule was called inactive in [1], in assay [2], in assay [3], in assay [4], in assay [5] and in assay [6]. In addition, the call in assay [7] and in assay [8] was inactive. Moreover, the Potency entry in assay [11], in assay [13], in [14], in [15] and in assay [16] was “inactive” throughout.
Turning to `O=S(=O)(O)O`, the result in assay [1], in assay [2], in assay [3], in assay [4], in [5] and in assay [6] was inactive. Besides, the outcome in assay [7] and in [8] was inactive. Further, the Potency entry in assay [11], in assay [15] and in assay [16] was “inactive” in each case. Moreover, the Potency entry is “inactive and 61.1 µM (active)” in assay [13]; “inactive and 48.6 µM (active)” in assay [14].
